Assay results from the supplement of paper PMC6555819.

Legend:
Assay in all cases: PBM binding z-score (relative to random genomic background probes); higher = stronger binding; sequences stand for … in GC…GCGATTGACAGCGTAGAATGAAGG
[1] = tested on: FXR:RXRa (NR concentration 270 nM, RXRa partner concentration 90 nM)
Outline: (§1)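 Regression normalization was applied to scanned fluorescence from custom Agilent 4×180K protein-binding microarrays. Before scanning, arrays were incubated 1 h with ligand-free nuclear receptor dimers, and binding was detected with antibodies against each partner (one per run). Binding z-scores use the random background probes as reference.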

[2] = tested on: LXRa:RXRa (NR concentration 270 nM, RXRa partner concentration 90 nM)
Outline: as §1

[3] = tested on: LXRa homodimer (NR concentration 270 nM)
Outline: as §1

[4] = tested on: LXRb:RXRa (NR concentration 270 nM, RXRa partner concentration 90 nM)
Outline: as §1

[5] = tested on: LXRb homodimer (NR concentration 270 nM)
Outline: as §1

[6] = tested on: PPARa:RXRa (NR concentration 270 nM, RXRa partner concentration 90 nM)
Outline: as §1

[7] = tested on: PPARg:RXRa (NR concentration 180 nM, RXRa partner concentration 90 nM)
Outline: as §1

[8] = tested on: PPARg:RXRa 270nM:90nM, anti-RXR (NR concentration 270 nM, RXRa partner concentration 90 nM)
Outline: as §1

[9] = tested on: PPARg:RXRa 30nM:10nM, anti-RXR (NR concentration 30 nM, RXRa partner concentration 10 nM)
Outline: as §1

[10] = tested on: PPARg:RXRa 90nM:30nM, anti-RXR (NR concentration 90 nM, RXRa partner concentration 30 nM)
Outline: as §1

[11] = tested on: PPARg:RXRa DBDmut IVT, anti-RXR (DBD mutation: RXRa K156A/R161A, NR concentration 270 nM, RXRa partner concentration 90 nM)
Outline: as §1

[12] = tested on: PPARg:RXRa IVT, anti-PPARg (NR concentration 270 nM, RXRa partner concentration 90 nM)
Outline: as §1

[13] = tested on: PPARg DBDmut:RXRa IVT, anti-PPARg (DBD mutation: PPARg1 K132A/R137A, NR concentration 270 nM, RXRa partner concentration 90 nM)
Outline: as §1

[14] = tested on: PPARg DBDmut IVT, anti-PPARg (DBD mutation: PPARg1 K132A/R137A, NR concentration 270 nM)
Outline: as §1

[15] = tested on: PPARg homodimer (NR concentration 180 nM)
Outline: as §1

[16] = tested on: PXR:RXRa (NR concentration 270 nM, RXRa partner concentration 90 nM)
Outline: as §1

[17] = tested on: PXR homodimer (NR concentration 270 nM)
Outline: as §1

[18] = tested on: RARa:RXR (NR concentration 270 nM, RXRa partner concentration 90 nM)
Outline: as §1

[19] = tested on: RARa homodimer (NR concentration 270 nM)
Outline: as §1

[20] = tested on: RARb:RXRa (NR concentration 270 nM, RXRa partner concentration 90 nM)
Outline: as §1

| Sequence | PBM binding z-score [1] | PBM binding z-score [2] | PBM binding z-score [3] | PBM binding z-score [4] | PBM binding z-score [5] | PBM binding z-score [6] | PBM binding z-score [7] | PBM binding z-score [8] | PBM binding z-score [9] | PBM binding z-score [10] | PBM binding z-score [11] | PBM binding z-score [12] | PBM binding z-score [13] | PBM binding z-score [14] | PBM binding z-score [15] | PBM binding z-score [16] | PBM binding z-score [17] | PBM binding z-score [18] | PBM binding z-score [19] | PBM binding z-score [20] |
| --- | --- | --- | --- | --- | --- | --- | --- | --- | --- | --- | --- | --- | --- | --- | --- | --- | --- | --- | --- | --- |
| CGAACTAGGTCAGAACAGGACAGTGCAGGATGAT | 1.66 | 0.725 | -0.124 | 0.147 | -0.225 | 3.08 | 5.1 | 4.39 | 1.84 | 3.81 | 7.46 | 7.27 | 0.839 | 0.368 | 1.18 | 0.783 | 0.225 | 0.999 | 0.221 | 2.96 |
| CGTCAAAGTTCAACTAAGGTAACATAAAGCACGC | 7 | 6.17 | 4.4 | 4.25 | 1.93 | 5.1 | 5.41 | 5.57 | 2.61 | 4.55 | 0.273 | 2.52 | 1.34 | 1.66 | 3.27 | 5.54 | 3.1 | 4.35 | 1.57 | 5.25 |
| TCGAGTAGGTTAGTCGGGGCGTTCAGCCAACATA | -0.0524 | -0.272 | -0.481 | -0.0286 | -1.19 | 0.148 | -0.893 | 0.268 | 0.61 | 0.186 | 1.73 | 0.976 | -0.368 | -0.973 | -0.66 | -0.237 | -0.771 | -0.294 | -0.96 | 0.0731 |
| TCTATTAGCTGAAGGGCAACCGACGAGTCCGTTT | -0.0805 | 0.244 | -0.393 | 0.444 | -0.429 | 0.629 | 0.0411 | 1.66 | 2.6 | 2.2 | 1.6 | 0.162 | 0.664 | 0.466 | -0.169 | 0.472 | 0.237 | 0.362 | -0.62 | 1.29 |
| CCTACTGGGCCAAGGTCATTAATCAGTCAAAGCA | 2.47 | 2.57 | 1.18 | 2.82 | -0.0551 | 3.71 | 3.45 | 4.19 | 1.47 | 3.23 | 3.47 | 4.44 | 0.31 | 0.133 | 2.15 | 3.16 | 1.21 | 3.39 | 0.145 | 3.29 |
| CCTCGGAGGACAGAAGGTCAGAGTTGTCCGCTTT | 1.19 | 1.59 | 0.486 | 1.21 | -0.813 | 1.88 | 0.0255 | 0.907 | -0.816 | 0.173 | 0.283 | 0.171 | -1.27 | -1.42 | 0.997 | 1.77 | -0.24 | 2 | 0.0194 | 3.16 |
